# Reference: PubChem BioAssay (EPA / NIEHS)
# Inconclusive results are not listed. Activity calls are given as the source filed them. The calls were made as follows: active = hit-call score of the fitted dose curve at least 0.9, where 1 is the maximum; inconclusive = response in the unintended direction; inactive = score below 0.9.
# Assay: CLD_ACTIN_24hr: CellzDirect (CLD) Gene Expression Assay for Baseline Control (Actin) at 24 hours (AID 2283670)
# Protocol: CLD_24hr is a cell-based, multiplexed-readout assay that uses hepatocyte, a human liver primary cell, with measurements taken at 24 hours after chemical dosing in a 96-well plate.CLD_ACTIN_24hr is one of 16 assay component(s) measured or calculated from the CLD_24hr assay. It is designed to make measurements of mRNA induction, a form of inducible reporter, as detected with chemiluminescence signals by Quantitative Nuclease Protection Assay (qNPA) technology.Data from the assay component CLD_ACTIN_24hr was analyzed at the endpoint, CLD_ACTIN_24hr, in the positive analysis fitting direction relative to DMSO as the negative control and baseline of activity. Using a type of inducible reporter, gain-of-signal activity can be used to understand changes in the reporter gene as they relate to the gene ACTA1. Furthermore, this assay endpoint can be referred to as a secondary readout, because this assay has produced multiple assay endpoints where this one serves a background control function. To generalize the intended target to other relatable targets, this assay endpoint is annotated to the background measurement intended target family, where subfamily is baseline control.
# Human hepatocyte cultures were treated daily for two consecutive days with fresh dosing solutions containing appropriate concentrations of the 320 ToxCast chemicals (chemical identities were blinded to CellzDirect and other ToxCast collaborators), vehicle control (0.2% DMSO), and positive control inducers as summarized in Table 1. Due to the large number of treatment groups and chemicals examined, the ToxCast chemicals were divided into two groups (spanning two independent cultures of hepatocytes from separate donor preparations (Hu778: ToxCast plates 1 and 2; Hu776: ToxCast plates 3 and 4). Each preparation of human hepatocyte cultures was treated with respective vehicle control, medium only control, set of six positive controls/reference chemicals for the five hepatic receptor pathways, and a subset of eight of the ToxCast chemicals (indoxacarb, pyrithiobac-sodium, norflurazon, cyhalofop-butyl, methomyl, thiram, acetochlor, and propiconazole). These replicate data, coupled with internal replicates designed within the blinded ToxCast chemical library, provided additional data to evaluate interindividual differences between hepatocyte preparations and their potential impact on chemical profiles.Cell morphology and integrity were evaluated using phase-contrast microscopy as an indicator of hepatocyte cell health (Tyson & Green, 1987). Cultures for each treatment group (i.e., media, vehicle [0.2% DMSO], positive control inducers [multiple concentrations], and the ToxCast chemicals [multiple concentrations]) were observed and cell morphology was assessed relative to vehicle control cultures at each harvest time point (0, 6, 24, or 48 h). […] Images were evaluated at the conclusion of the study to assess changes in cell integrity and account for the effects of chemical exposure on uncharacteristic changes in concentration-dependent gene expression profiles. The results from these determinations of apparent cytotoxicity were annotated (yes/no) alongside the corresponding qNPA data for reference.At the conclusion of each treatment period, hepatocyte cultures (96-well) were washed with 1 volume of HBSS, lysed by addition of 25 ul ArrayPlate lysis buffer (HTG, Tucson, AZ), and 70 ul/well of Denaturation Oil, denatured by incubation at 95C for 10 min, and frozen at approximately -70C until analysis by nuclease protection assay (qNPA) (Roberts et al., 2007). For qNPA analysis, cell lysates were thawed at 50C for approximately 30 min, qNPA probes were added, and samples were incubated at 95C for 10 min to begin the detection process by denaturing the target RNA, dissociating the duplexes and secondary structure hybridization. At the conclusion of the hybridization period, S1 nuclease reagent was added to each sample to digest all nonprotected nucleotides at 50C for 60-90 min. […]
row,SMILES,outcome
1,COC(=O)c1ccccc1S(=O)(=O)NC(=O)Nc1nc(OC(F)F)cc(OC(F)F)n1,inactive
2,CCCCCOC(=O)COc1cc(N2C(=O)C3=C(CCCC3)C2=O)c(F)cc1Cl,inactive
3,CCCCOC(=O)[C@@H](C)Oc1ccc(Oc2ccc(C(F)(F)F)cn2)cc1,inactive
4,Oc1ccc(C(c2ccc(O)cc2)C(Cl)(Cl)Cl)cc1,inactive
5,CCOC(=O)C(C)Oc1ccc(Oc2nc3ccc(Cl)cc3o2)cc1 (configuration not stated),inactive
6,N#CSCSc1nc2ccccc2s1,inactive
7,c1ccc(Nc2ccccc2)cc1,inactive
8,CCOC(=O)COc1cc(-n2ncc(C(F)(F)F)c(C)c2=O)c(F)cc1Cl,inactive
9,COC(=O)c1ccccc1C(=O)O,inactive
10,CCOC(=O)NCCOc1ccc(Oc2ccccc2)cc1,inactive
11,CC(C)(C)[C@@H](O)[C@@H](Cc1ccc(Cl)cc1)n1cncn1,inactive
12,S=C(S)NCCNC(=S)S.[Mn+2].[S-]C([S-])=NCCN=C([S-])[S-].[Zn+2],inactive
13,CCC(C)OC(=O)N1CCCCC1CCO (configuration not stated),inactive
14,COC(=O)c1c(Cl)nn(C)c1S(=O)(=O)NC(=O)Nc1nc(OC)cc(OC)n1,inactive
15,C=CCOC(Cn1ccnc1)c1ccc(Cl)cc1Cl (configuration not stated),inactive
16,COC(=O)c1ccc(I)cc1S(=O)(=O)NC(=O)Nc1nc(C)nc(OC)n1,inactive
17,O=C(O)C1(C(=O)Nc2ccc(Cl)cc2Cl)CC1,inactive
18,COc1nc(C)nc(NC(=O)NS(=O)(=O)c2ccccc2OCCCl)n1,inactive
19,CC1(C)C(C=C(Cl)Cl)C1C(=O)OCc1cccc(Oc2ccccc2)c1 (configuration not stated),inactive
20,CCCN(CCC)C(=O)SCC,inactive
21,CCCCCCC(C)OC(=O)COc1nc(F)c(Cl)c(N)c1Cl (configuration not stated),inactive
22,CCCOC(=O)c1ccc(C(=O)OCCC)nc1,inactive
23,CCCCOC(=O)C(C)Oc1ccc(Oc2ccc(C(F)(F)F)cn2)cc1 (configuration not stated),inactive
24,CC(C)(c1ccc(O)cc1)c1ccc(O)cc1,inactive
25,COc1c(Cl)ccc(Cl)c1C(=O)O,inactive
26,COC(=O)c1ccc(CNS(C)(=O)=O)cc1S(=O)(=O)NC(=O)Nc1nc(OC)cc(OC)n1,inactive
27,CSC(=O)c1cccc2nnsc12,inactive
